# Compound activity deposited in PubChem BioAssay by National Center for Advancing Translational Sciences (NCATS).
# Only some compounds are listed: those with a hit (about 9.4% of all), similar ones and a draw of the others.
# Rab9 promoter act: activators of Rab9 promoter | Huh7 Rab9 promoter-luciferase reporter, luminescence, 24 h | Potency, µM (titrated, usually from 9.22 µM), usual class: activators | 320,000 compounds, 2.8% hits; also: nearly all actives have a fitted effect of over 60% in size
#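 Using Huh7 cells stably transfected with Rab9 promoter–luciferase, compounds were incubated 24 h at 37 °C, 5% CO2; luciferase luminescence was read 10 min after reagent addition.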
# FLuc modulator: inhibits or activates purified firefly luciferase, miR-21 counter-screen; P08659; purified FLuc, Km substrates, luminescence inhibition; Potency, µM (top dose mostly 57.5 µM), usual class: inhibitors; 360,000 compounds, 6.9% hits; AID 588342; also: nearly all actives have a fitted effect of over 55% in size
# Target sequence (P08659 whole entry, looked up): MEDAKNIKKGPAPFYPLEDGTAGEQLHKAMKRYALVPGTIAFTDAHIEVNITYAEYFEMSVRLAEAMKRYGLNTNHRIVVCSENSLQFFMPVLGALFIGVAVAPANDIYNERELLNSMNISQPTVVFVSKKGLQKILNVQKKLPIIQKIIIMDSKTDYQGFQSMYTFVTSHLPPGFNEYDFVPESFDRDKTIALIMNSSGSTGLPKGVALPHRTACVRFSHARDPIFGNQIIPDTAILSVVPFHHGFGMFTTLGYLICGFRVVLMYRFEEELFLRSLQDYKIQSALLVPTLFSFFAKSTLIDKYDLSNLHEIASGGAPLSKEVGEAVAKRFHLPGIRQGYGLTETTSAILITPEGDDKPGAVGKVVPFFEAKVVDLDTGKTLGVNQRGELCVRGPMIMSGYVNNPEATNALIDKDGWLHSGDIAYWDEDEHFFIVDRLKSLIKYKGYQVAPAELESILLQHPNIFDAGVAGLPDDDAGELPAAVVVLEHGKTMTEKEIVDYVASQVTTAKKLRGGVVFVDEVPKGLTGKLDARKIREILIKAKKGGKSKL
#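 Purified P. pyralis luciferase, 10 nM final, with Km-level 10 uM D-luciferin and 10 uM ATP in 50 mM Tris acetate pH 7.5, 10 mM Mg acetate, 0.01% Tween-20, 0.05% BSA; 6-point qHTS titration about 60 µM downward; luminescence read.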
# ELG1 DNA repair: inhibitors of ELG1-dependent DNA repair in HEK293T cells | 330,000 compounds, 2.3% hits | HEK293T ELG1-luciferase reporter, luminescence, 16 h; DNA damage induced by 5-fluorouridine | Potency, µM (doses to about 46.1 µM), most hits filed as inhibitors; also: nearly all actives have a fitted effect of over 55% in size
#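 HEK293T cells expressing luciferase-tagged ELG1 (2,000/well) received 5-Fluorouridine plus compound or DMSO for 16 hr at 37 °C. Luciferase was read by ONE-Glo luminescence after 30 min at room temperature.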
# NPC1 promoter act: activates the NPC1 promoter; Huh7 NPC1 promoter luciferase reporter, 24 h; Potency, µM (doses to about 9.22 µM), hits mostly activators; 320,000 compounds, 2.4% hits; also: nearly all actives have a fitted effect of over 60% in size
#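 Luminescence read-out of NPC1 promoter-driven luciferase in stably transfected Huh7 cells; compounds delivered in DMSO and left 24 h at 37C, 5% CO2, qHTS titration format.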
# SMN2 splice enh: increases expression of the SMN2 splice variant; Potency, µM (series often up to 46.1 µM), usual class: activators; 210,000 compounds, 2.8% hits; HEK293 SMN2-luciferase splicing reporter, luminescence, 30-36 h; also: nearly all actives have a fitted effect of over 55% in size
#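 qHTS luciferase splicing reporter: luminescence rises when SMN2 exon 7 is included in transfected HEK293 cells. Compound exposure lasted 30-36 h at 37C, with 4.5 mM final sodium butyrate as control, followed by a ONE-Glo read.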
# ELG1 genotoxic: genotoxicity induction in ELG1-luciferase HEK293T cells. 330,000 compounds, 1.3% hits. AID 504466. HEK293T ELG1-luciferase reporter, luminescence, 16 h. Potency, µM (doses to about 46 µM), usual class: activators; also: nearly all actives have a fitted effect of over 60% in size
#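 HEK293T cells expressing luciferase-tagged ELG1 were treated with compound or DMSO for 16 hr at 37°C. Luciferase activity was then read after 30 min with ONE-Glo at room temperature; rising signal flags genetic stress.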
# Numbers stand for hits; . = inactive; ? = inconclusive; / = no result given; [ ] = another dose, or the depositor's remark. Calls follow the shape of the dose curve; as a rule, active = well fitted curve in the direction sought with a large enough effect; inconclusive = small, poorly fitted or top-dose-only effect, or another doubt; inactive = no such curve, though single readings can be large; an effect the other way counts as inactive or inconclusive.
SMILES,Rab9 promoter act,FLuc modulator,ELG1 DNA repair,NPC1 promoter act,SMN2 splice enh,ELG1 genotoxic
CC(=O)Nc1ccc(SCC(=O)c2cc(C)n(-c3ccccc3)c2C)cc1,3.55µM,5.36µM,?,?,.,?
Cc1cc(Cl)ccc1OCCCC(=O)NN,.,.,.,.,.,.
CCOc1ccc(-n2c(N)c(C(=O)N3CCN(C)CC3)sc2=S)cc1,.,.,.,.,.,.
COc1ccc(NC(=O)CN(C)C(=O)c2cc(-c3ccc(Cl)cc3)nc3ccccc23)cc1,.,24µM,?,.,/,.
COc1ccc(Cl)cc1NC(=O)C(C)N(C)Cc1ccc(C(F)(F)F)cc1 (configuration not stated),.,.,.,.,/,.
CCOC(=O)N/N=C/c1cn(Cc2ccc(Cl)cc2)c2ccccc12,.,.,.,.,.,.
COc1ccc(Cl)cc1C(=O)Nc1cccnc1,.,.,.,.,/,.
O=C(OCC(=O)N1CCN(C(=O)c2ccco2)CC1)c1cc(-c2ccco2)nc2ccccc12,.,15.1µM,?,.,.,.
CN(C)c1ccc(/C=C/c2nc3ccccc3c(=O)n2CCO)cc1,.,.,.,.,/,.
CCc1ccc(NC(=O)CCc2c(C)nn(-c3ccc(N4CCCCC4)nn3)c2C)cc1,?,12µM,?,?,/,.
CCOc1ncccc1-c1nc(-c2cccs2)no1,.,?,?,.,/,.
CCOc1ccccc1N(C)C(=O)c1cc(S(=O)(=O)NCc2ccc(C)cc2)ccc1F,/,.,/,/,/,/
Cc1cc(-c2ccccc2)nc(N/N=C/c2ccccc2)n1,?,6.7µM,?,?,/,.
Cc1ccc(-c2nc3ccc(Cl)cc3c(=O)n2O)cc1,.,.,?,.,/,.
Nc1cccc(-c2nc3ccccc3s2)c1,3.98µM,1.2µM,?,3.16µM,.,3.66µM
COc1ccccc1-c1cc(C(=O)NCc2ccccc2)no1,.,24µM,.,.,.,.
CCOc1ccc(C2c3c(oc4ccc(C)cc4c3=O)C(=O)N2CCCN(C)C)cc1 (configuration not stated),/,.,/,/,/,/
c1ccc(-c2noc(C3CCC3)n2)nc1,.,.,?,.,/,.
N/C(Cc1cccs1)=N\OC(=O)COc1ccccc1Cl,?,24µM,?,.,.,23µM
Cc1ccc(/C=N/NC(=O)c2c[nH]c3ccccc23)o1,.,24µM,.,.,.,.
C=CCn1c(C)cc(C(=O)Cn2nc(C(=O)O)c3ccccc3c2=O)c1C,?,0.48µM,?,?,11µM,?
CCOc1ccc(CCNC(=O)Cn2ncn3c(cc4ccccc43)c2=O)cc1OCC,/,.,/,/,.,/
Cc1cc(C)c(S(=O)(=O)NCC(c2ccc(N(C)C)cc2)N2CCc3ccccc32)c(C)c1 (configuration not stated),/,.,/,/,/,/
CCCOC(=O)CSc1ncnc2sc3c(c12)CCC(C)C3 (configuration not stated),/,8.5µM,/,/,.,/
COC(=O)[C@H]1C[C@H]2CC[C@H](O)C[C@H]2N1Cc1c(F)cccc1Cl,/,/,/,/,.,/
SMILES,Rab9 promoter act,FLuc modulator,ELG1 DNA repair,NPC1 promoter act,SMN2 splice enh,ELG1 genotoxic
CCSc1ccc(-c2cccc([N+](=O)[O-])c2)nn1,3.2µM,?,?,?,?,?
O=C(NCCN1CCOCC1)c1cc(-c2ccc(Cl)c(Cl)c2)on1,.,.,.,.,/,.
Cc1ccc(C)c2[nH]c(=O)c(CN(Cc3cccs3)C(=S)NCc3ccco3)cc12,.,.,16µM,.,.[1.84 µM],.
CCCNC(=O)c1c(C)nn(-c2cccc(C)c2)c1-n1cccc1,/,.,/,/,/,/
Cc1ccc(C)c(NC(=O)Cn2cc(C(=O)C3CCCCC3)c3ccccc32)c1,/,.,/,/,.,/
CCn1c(SCc2nc3scc(-c4ccccc4)c3c(=O)[nH]2)nnc1-c1cccs1,.,.,?,.,.,.
CCc1c(C)sc(NC(=O)c2cc(C(C)C)on2)c1C#N,.,?,?,.,.,.
O=C(NCc1ccco1)c1cc(-c2ccccc2)on1,2.8µM,?,?,?,13µM,18µM
O=C(NCc1ccccc1Cl)C1CCCN(c2nc3ccccc3n3cccc23)C1 (configuration not stated),/,.,/,/,/,/
Cc1cc(C(=O)Nc2nc3c(s2)CCCC3)cs1,1µM,0.601µM,?,?,?,?
Cc1ccccc1N=C1NN=C(c2ccccc2F)CS1,?,21µM,?,?,11µM,.
CCCn1c2ccccc2c2cnn(CC(=O)N(Cc3ccccc3)C(C)C)c(=O)c21,/,.,/,/,/,/
COC(=O)c1c(NC(=O)c2ccco2)sc2c1CCC2,.,.,.,.,.,.
Cn1c(-c2c(N)n(CCc3ccccc3)c3nc4ccccc4nc23)nc2ccccc21,.,.,9.2µM,.,.,.
COc1ccc(C(=O)N/N=C/c2cccnc2)cc1,.,15µM,?,?,/,?
COc1cc(/C=C/C(=O)NCc2ccccn2)cc(OC)c1OC,.,.,?,.,.,.
O=C(c1cc2ccccc2o1)N(Cc1nnc(-c2ccccc2Cl)o1)C1CC1,.,30µM,?,.,/,21µM
O=C(COC(=O)C1CCCCC1)Nc1ccc(N2CCCCC2)cc1,.,21µM,?,.,.,.
Cc1cccc(C(=O)N[C@H](C(=O)Nc2ncc(C)s2)C(C)C)c1,.,.,?,.,14µM,?
Cc1ccc(C(=O)Nc2ccc3c(c2)ncn3C)cc1,4µM,.[2.3 µM],?,3.2µM,2.5µM,?
COc1cccc(Cn2c(C3CC3)nc3ccc(NC(=O)c4ccco4)cc3c2=O)c1,.,.,23µM,.,.,.
Cc1c(CCC(=O)NCCCCCC(=O)O)c(=O)oc2cc3occ(-c4ccccc4)c3cc12,.,?,.,.,/,.
O=C(CCl)Oc1ccc2occ(C(=O)c3cccs3)c2c1,?,24µM,?,.,.,12µM
Cc1oc(-c2ccc3c(c2)OCCO3)cc1C(=O)NC(Cc1ccccc1)C(=O)O (configuration not stated),.,15.1µM,?,.,/,.
CCCC(=O)Nc1ccc(-c2nc3cc(C)ccc3o2)cc1,0.5µM,0.54µM,?,0.5µM,1.3µM,?
SMILES,Rab9 promoter act,FLuc modulator,ELG1 DNA repair,NPC1 promoter act,SMN2 splice enh,ELG1 genotoxic
COc1ccc(Cc2nc3ccc(C(=O)N4CCOCC4)cc3o2)cc1,4µM,13µM,?,3.2µM,/,18µM
CC(C)=CCC1=C(O)c2ccccc2C(=O)C1=O,/,/,/,/,4µM,/
CC1CCc2c(sc(NC(=O)c3ccc(N4C(=O)CCC4=O)cc3)c2C(N)=O)C1 (configuration not stated),.,9.53µM,.,.,/,.
O=C(O)CCNCC(=O)O,/,/,/,/,.[9.22 µM],/
Cc1nc(NCCO)c2nc(-c3ccccc3)n(CCCN(C)C)c2n1,/,/,/,/,.,/
Cc1ccc(C)c(NC(=O)c2cc(-c3ccccc3O)n[nH]2)c1,?,?,?,?,/,.
